Measurements taken from PubChem BioAssay AID1671202 (University of Kansas High Throughput Screening Laboratory, 2021).
Where “and” joins values, the source holds several entries; their conditions need not be identical. Equal entries are not always repeated. About 6,900 (3.6%) of roughly 190,000 compounds were called active. Rule as the data show it: active = inhibition above about 50%; inactive = the rest. The list comes from a sample in which actives are over-represented; it also holds similar structures and randomly drawn compounds. Some compounds were tested as several samples or in several runs, with calls that do not always agree.

What follows are compounds tested against Huntingtin (Homo sapiens) (UniProt P42858) (assay: mutant huntingtin-calmodulin interaction inhibitors – biochemical, AlphaScreen, primary screen (AID 1671202;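 also: 0% = both proteins with DMSO and 100% = one protein alone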)). Conditions: AlphaScreen His-mHTT/GST-CaM binding, luminescence; at 15 µM, stronger effect = higher value.
Huntingtin (Homo sapiens), sequence (P42858 whole entry, looked up, stated change not applied): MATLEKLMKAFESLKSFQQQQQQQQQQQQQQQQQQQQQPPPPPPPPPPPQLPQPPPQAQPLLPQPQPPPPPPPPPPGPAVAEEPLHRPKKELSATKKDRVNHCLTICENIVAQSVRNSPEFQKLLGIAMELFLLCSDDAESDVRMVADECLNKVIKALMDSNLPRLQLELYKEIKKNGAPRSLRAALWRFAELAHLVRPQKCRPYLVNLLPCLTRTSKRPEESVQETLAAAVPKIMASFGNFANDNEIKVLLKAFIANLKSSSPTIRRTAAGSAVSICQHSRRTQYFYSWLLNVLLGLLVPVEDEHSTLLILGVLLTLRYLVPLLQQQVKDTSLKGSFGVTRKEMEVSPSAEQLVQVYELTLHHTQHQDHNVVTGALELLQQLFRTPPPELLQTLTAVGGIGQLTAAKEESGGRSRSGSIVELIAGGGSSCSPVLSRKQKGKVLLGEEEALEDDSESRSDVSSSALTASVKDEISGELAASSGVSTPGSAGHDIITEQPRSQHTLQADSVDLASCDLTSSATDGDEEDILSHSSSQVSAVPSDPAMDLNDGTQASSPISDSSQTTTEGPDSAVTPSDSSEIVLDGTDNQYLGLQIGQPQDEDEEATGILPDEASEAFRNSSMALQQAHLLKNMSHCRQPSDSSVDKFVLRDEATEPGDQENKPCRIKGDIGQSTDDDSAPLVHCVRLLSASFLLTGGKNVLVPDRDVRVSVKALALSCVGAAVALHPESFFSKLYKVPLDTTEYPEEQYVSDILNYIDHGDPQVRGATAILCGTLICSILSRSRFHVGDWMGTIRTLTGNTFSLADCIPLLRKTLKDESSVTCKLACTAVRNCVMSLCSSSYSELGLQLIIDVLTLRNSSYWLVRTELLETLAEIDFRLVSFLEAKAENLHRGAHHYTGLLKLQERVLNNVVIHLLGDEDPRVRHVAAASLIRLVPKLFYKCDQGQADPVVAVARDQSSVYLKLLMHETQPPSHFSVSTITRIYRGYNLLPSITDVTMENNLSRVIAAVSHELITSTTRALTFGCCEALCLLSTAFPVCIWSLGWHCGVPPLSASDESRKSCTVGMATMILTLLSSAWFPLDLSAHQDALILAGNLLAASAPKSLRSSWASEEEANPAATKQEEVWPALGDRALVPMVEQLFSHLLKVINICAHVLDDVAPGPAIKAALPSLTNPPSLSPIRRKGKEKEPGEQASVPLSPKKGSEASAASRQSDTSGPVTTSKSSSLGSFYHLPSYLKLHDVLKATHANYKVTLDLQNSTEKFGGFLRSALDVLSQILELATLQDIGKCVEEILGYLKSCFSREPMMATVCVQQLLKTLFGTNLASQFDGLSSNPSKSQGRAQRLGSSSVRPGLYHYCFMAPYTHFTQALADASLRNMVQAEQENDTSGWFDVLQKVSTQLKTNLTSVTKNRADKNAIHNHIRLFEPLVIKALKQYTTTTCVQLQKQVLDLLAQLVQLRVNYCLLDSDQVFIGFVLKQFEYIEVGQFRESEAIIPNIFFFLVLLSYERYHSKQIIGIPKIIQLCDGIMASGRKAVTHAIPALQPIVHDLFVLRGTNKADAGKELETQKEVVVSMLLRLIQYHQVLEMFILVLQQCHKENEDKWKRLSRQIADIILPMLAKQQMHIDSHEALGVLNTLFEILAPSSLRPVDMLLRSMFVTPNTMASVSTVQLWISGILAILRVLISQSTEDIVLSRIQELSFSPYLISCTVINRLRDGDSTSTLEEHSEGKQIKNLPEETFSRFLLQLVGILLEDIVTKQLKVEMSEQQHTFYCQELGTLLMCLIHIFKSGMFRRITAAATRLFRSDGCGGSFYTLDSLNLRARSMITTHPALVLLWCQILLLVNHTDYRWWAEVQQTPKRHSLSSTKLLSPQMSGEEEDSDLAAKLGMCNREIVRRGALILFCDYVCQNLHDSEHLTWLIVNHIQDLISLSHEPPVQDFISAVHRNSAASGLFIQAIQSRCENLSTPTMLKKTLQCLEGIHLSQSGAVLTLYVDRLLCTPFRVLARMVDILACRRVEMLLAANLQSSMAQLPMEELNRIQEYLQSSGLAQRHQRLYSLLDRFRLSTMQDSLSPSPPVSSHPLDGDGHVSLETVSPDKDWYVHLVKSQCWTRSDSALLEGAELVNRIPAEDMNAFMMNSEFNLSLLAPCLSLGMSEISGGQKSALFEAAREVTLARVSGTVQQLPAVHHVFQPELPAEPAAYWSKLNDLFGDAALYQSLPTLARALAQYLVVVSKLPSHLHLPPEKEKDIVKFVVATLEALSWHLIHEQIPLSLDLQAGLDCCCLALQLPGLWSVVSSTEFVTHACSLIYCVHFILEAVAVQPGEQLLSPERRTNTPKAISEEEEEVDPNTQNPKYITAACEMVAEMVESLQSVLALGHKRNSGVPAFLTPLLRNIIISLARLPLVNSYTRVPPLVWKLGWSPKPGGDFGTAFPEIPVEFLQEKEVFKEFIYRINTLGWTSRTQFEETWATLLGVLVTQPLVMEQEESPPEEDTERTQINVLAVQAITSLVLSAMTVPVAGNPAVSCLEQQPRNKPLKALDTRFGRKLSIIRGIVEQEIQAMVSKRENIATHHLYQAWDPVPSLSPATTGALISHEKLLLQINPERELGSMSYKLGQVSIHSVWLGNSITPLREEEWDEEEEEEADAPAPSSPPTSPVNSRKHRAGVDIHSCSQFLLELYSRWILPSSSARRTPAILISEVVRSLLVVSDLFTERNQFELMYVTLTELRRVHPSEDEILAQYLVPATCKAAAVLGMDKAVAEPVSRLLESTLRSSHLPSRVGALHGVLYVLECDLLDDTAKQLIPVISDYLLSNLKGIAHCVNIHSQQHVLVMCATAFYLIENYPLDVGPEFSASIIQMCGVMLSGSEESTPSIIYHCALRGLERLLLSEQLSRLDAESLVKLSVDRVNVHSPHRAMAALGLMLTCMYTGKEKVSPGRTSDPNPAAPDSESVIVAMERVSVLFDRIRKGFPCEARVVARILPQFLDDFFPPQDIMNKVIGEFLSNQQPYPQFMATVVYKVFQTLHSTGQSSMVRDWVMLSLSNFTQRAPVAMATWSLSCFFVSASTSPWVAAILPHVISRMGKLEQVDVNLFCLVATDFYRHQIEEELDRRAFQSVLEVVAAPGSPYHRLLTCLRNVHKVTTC
With `O=C(Cc1ccccc1)NC(Nc1ccccc1Cl)C(Cl)(Cl)Cl` (stereo unspecified) the inhibition was 20% (inactive). With `O=C(Nc1ccc(N2CCOCC2)cc1)c1cccc(Br)c1` the inhibition was -1.7% (inactive). With `COc1ccc(C(=O)Nc2ccc(-n3nncc3-c3ccccc3)cc2)cc1` the inhibition was 18% (inactive). With `O=C(NCc1ccc(F)cc1)C1CCN(c2nccn3nc(-c4ccc(F)cc4)cc23)CC1` the inhibition was 4.41% (inactive). In the case of `Cn1c(COc2ccc(Cl)cc2)nc2ccccc2c1=O`, the inhibition is reported as 61.9% (active). For `CCOC(=O)N1CCC2(CC1)N=C(c1ccccc1O)CC(c1ccc(F)c(Cl)c1)N2` (stereo unspecified), the inhibition was 51.8% (active). In the case of `O=C1c2ccccc2C(=O)c2c(NC3CCCCC3)cccc21`, the inhibition is reported as 73% (active). In the case of `O=C(NCc1ccccc1Cl)c1cnn2c3c(cnc12)CCCCCC3`, the inhibition is reported as -7% (inactive). `COc1cc(CN2CCN(Cc3cc(OC)c(OC)cc3OC)CC2)cc(OC)c1` was tested, and the inhibition was 7.3% (inactive). With `CCOc1cc(/C=C2\C(=O)NN(c3cccc(Cl)c3)C2=O)ccc1O` the inhibition was 8% (inactive). `CCNC(=O)N(C)CC(=O)N1N=C(c2ccccc2F)CC1c1ccc(C)cc1` (stereo unspecified) was tested, and the inhibition was 24.6% (inactive). In the case of `N#CCSc1nc2c(c(=O)n1Cc1ccccc1)C1(CCCC1)Cc1ccccc1-2`, the inhibition is reported as -2.7% (inactive). In the case of `CCN(CC)C(=NS(=O)(=O)c1ccccc1)c1ccc(Cl)cc1`, the inhibition is reported as -3% (inactive). For `O=C(NCc1ccco1)C1CN(S(=O)(=O)c2cccs2)CC12CCCCC2` (stereo unspecified), the inhibition was 2.15% (inactive). In the case of `Cc1ccc2c(c1)-c1c(ssc1=Nc1ccc(Cl)cc1Cl)C(C)(C)N2`, the inhibition is reported as 73.7% (active). `COc1cc(/C=C2/C(=O)N(c3ccc(Cl)c(Cl)c3)N=C2C)ccc1O` was tested, and the inhibition was 79% (active). With `Cc1cccc(-c2cc(C3CCN(S(=O)(=O)c4cccc(C#N)c4)CC3)[nH]n2)c1` the inhibition was 7.83% (inactive). `O=C1C2C(C(=O)N1c1cc([N+](=O)[O-])ccc1Cl)C1C=CC2C12CC2` (stereo unspecified) was tested, and the inhibition was 4% (inactive). For `O=C(c1cc(-c2ccccc2)n[nH]1)N1CCN(c2ncccn2)CC1`, the inhibition was -17.7% (inactive). `O=C(c1ccc2c(c1)OCO2)N1CCC(n2nc(-c3ccsc3)ccc2=O)CC1` was tested, and the inhibition was 98% (active). For `O=C(NCc1cccnc1)c1cnn2c1NC(c1cccs1)CC2C(F)(F)F` (stereo unspecified), the inhibition was 4.91% (inactive). With `Cc1ccc2[nH]cc(CCN3CC(C(=O)Nc4cccc(Br)c4)CC3=O)c2c1` (stereo unspecified) the inhibition was 39.7% (inactive). For `O=C(c1ccc(F)cc1)N1CCCC1c1ccccc1F` (stereo unspecified), the inhibition was -8.08% (inactive). `COc1ccc([N+](=O)[O-])cc1NCc1ccccc1Br` was tested, and the inhibition was -6.4% (inactive). With `O=C(OCc1cn([C@@H]2C[C@H](c3ccc(Cl)cc3)N(Cc3cccs3)C[C@H]2O)nn1)c1ccccc1` the inhibition was 2.5% (inactive). `COc1ccc(-c2noc(C3CCN(CC(=O)Nc4ccc(C)c(F)c4)CC3)n2)cc1` was tested, and the inhibition was -6.73% (inactive). `COc1cc([N+](=O)[O-])ccc1N=Cc1c(C)[nH]n(-c2ccccc2C)c1=O` was tested, and the inhibition was 57% (active). For `CNC(=O)N1CCCC(c2cccc(C(=O)NCc3ccccc3C(F)(F)F)c2)C1` (stereo unspecified), the inhibition was -2.02% (inactive). In the case of `COc1cccc(OC)c1C(=O)Nc1sc2c(c1C(N)=O)CCCC2`, the inhibition is reported as 25.3% (inactive). In the case of `O=C(O)CCCCCNS(=O)(=O)c1cccc(C(F)(F)F)c1`, the inhibition is reported as -2% (inactive). For `OCCNc1ncnc2sc3c(c12)CCCCC3`, the inhibition was 1.3% (inactive). For `COc1cccc(CN2CCOCC2)c1OC`, the inhibition was -5.1% (inactive). In the case of `CN1CCCc2cc(C(CNC(=O)C(=O)NC3CCCCC3)N(C)C)ccc21` (stereo unspecified), the inhibition is reported as 5.1% (inactive). `CC(=O)NC(c1ccccc1)c1ccc2cccnc2c1O` (stereo unspecified) was tested, and the inhibition was 100% (active). For `Cc1ccc2c(c1)C(=O)N1CCCCC1C(=O)N2CC(=O)NCCN1CCCCCC1` (stereo unspecified), the inhibition was 75% (active). In the case of `CCOc1ccccc1CN1CCC(C(=O)N2CCN(Cc3ccccc3)CC2)CC1`, the inhibition is reported as 2.9% (inactive). In the case of `Cc1nc(-c2nnc(NC(=O)c3ccnn3C)o2)cs1`, the inhibition is reported as 50.2% (active). `CCN(CC)C(=O)CC(c1ccc2c(c1)OCO2)c1c(OC)cc(OC)c2c(-c3ccccc3)cc(=O)oc12` (stereo unspecified) was tested, and the inhibition was 74.9% (active). For `Cc1ccc(C2Oc3ccccc3C3CC(c4cccs4)=NN32)o1` (stereo unspecified), the inhibition was 63% (active). For `COc1ccc(OC)c(-c2cc(C(=O)Nc3nc4c(s3)CCCC4)n(C)n2)c1`, the inhibition was 16.3% (inactive). For `CCC(Sc1nc2n[nH]c(C)c2c(=N)n1-c1ccc(Br)cc1)C(=O)NCCOC` (stereo unspecified), the inhibition was 75% (active). With `O=C(NC1CC2CC1CN2C(=O)c1ccc(C(F)(F)F)cc1)c1cccnc1` (stereo unspecified) the inhibition was 6.1% (inactive). `COc1ccc(C(=O)N2CCC(c3nc(C(=O)N4CCSCC4)c(C)o3)CC2)cc1F` was tested, and the inhibition was 5.94% (inactive). In the case of `O=C(Nc1ccc(Cl)cc1)c1ccc2nc3ccccc3nc2c1`, the inhibition is reported as 13.5% (inactive). For `CCc1onc(C)c1C1CCCN1C(=O)c1nn(C)cc1Cl` (stereo unspecified), the inhibition was -0.93% (inactive). In the case of `N#Cc1ccc(C(=O)N2CCCC(c3ccnc(Nc4ccccc4)n3)C2)cc1` (stereo unspecified), the inhibition is reported as -5.02% (inactive). In the case of `Clc1ccc(-c2csc(Nc3ncccn3)n2)cc1`, the inhibition is reported as -1% (inactive). `COc1c(S(=O)(=O)Nc2ccc(CC(=O)O)cc2)ccc(Cl)c1Cl` was tested, and the inhibition was -3% (inactive). In the case of `Cc1cc(OCC(=O)Nc2ccc(Cl)cn2)ccc1Cl`, the inhibition is reported as -7% (inactive). In the case of `COc1ccc(-c2c(C)cc3oc(=O)cc(-c4ccccc4)c3c2C)cc1OC`, the inhibition is reported as -2.2% (inactive). For `Cc1ccc(S(=O)(=O)NCC2CCN(C(=O)Oc3ccccc3)CC2)s1`, the inhibition was -6.7% (inactive). With `O=C(NCc1ccccn1)C1CC(=O)N(CCc2c[nH]c3ccc(F)cc23)C1` (stereo unspecified) the inhibition was 46.9% (inactive). In the case of `O=C(CC(C(=O)O)N1CCNCC1)Nc1ccc(OC(F)F)cc1` (stereo unspecified), the inhibition is reported as -16.1% (inactive). In the case of `Cc1cccc(-c2nc(C3CCN(C(=O)Cc4ccccc4Br)CC3)no2)c1`, the inhibition is reported as -7.4% (inactive). With `Cc1ccc(OCC(O)CNC2CCCCC2)cc1` (stereo unspecified) the inhibition was -7.1% (inactive). For `N#Cc1ccc(C2=COC3(CCCN(C(=O)c4ccccc4)C3)C2)cc1` (stereo unspecified), the inhibition was 2.5% (inactive). In the case of `COc1cc(/C=C(\C#N)c2nc3ccc(C)cc3[nH]2)c(Br)cc1O`, the inhibition is reported as 47.5% (inactive) and 79% (active). For `O=C1NC(=O)/C(=C\c2ccc(OCc3ccc([N+](=O)[O-])cc3)c(Br)c2)N1`, the inhibition was 10% (inactive). For `CC(C)C[C@@H](CO)N1CCN(Cc2ccc(O)cc2)CCC1=O`, the inhibition was -0.4% (inactive). With `COc1cc(OC)c(OC)cc1/C=C1/CC/C(=C\c2cc(OC)c(OC)cc2OC)C1=O` the inhibition was 23% (inactive). In the case of `COc1cccc(CNC(=O)CC2CCN(S(=O)(=O)c3ccc(Cl)s3)CC2)c1`, the inhibition is reported as -9.77% (inactive). For `Cc1ccc2[nH]cc(CCN3CC(C(=O)Nc4cccc(C)c4C)CC3=O)c2c1` (stereo unspecified), the inhibition was 30.5% (inactive). In the case of `CC(C)Cn1cc2c3c(cccc31)CN(C(=O)Nc1ccc(F)cc1)CC2`, the inhibition is reported as 0.25% (inactive). In the case of `CC1=NN2C(C1)c1ccccc1OC2c1ccc(Cl)cc1` (stereo unspecified), the inhibition is reported as -1% (inactive). `CCCNC(=O)c1nn2c(c1Cl)NC(c1ccc(Cl)cc1)CC2C(F)(F)F` (stereo unspecified) was tested, and the inhibition was 9% (inactive). `CCCCS(=O)(=O)N1CC=C(c2cn(CC)c3ncccc23)CC1` was tested, and the inhibition was 8.9% (inactive). In the case of `COc1cccc(-c2nc(C3CCN(S(=O)(=O)c4cccc(Cl)c4C)CC3)no2)c1`, the inhibition is reported as -1.63% (inactive). For `CN(C)c1ncccc1C(=O)Nc1ccccc1F`, the inhibition was -5.3% (inactive). For `COc1ccc(CNc2nccs2)cc1`, the inhibition was 5.7% (inactive). `CCN(CC(O)COC12CC3CC(CC(C3)C1)C2)C1CCCCC1` (stereo unspecified) was tested, and the inhibition was -6.1% (inactive). `O=C1CS/C(=C(\C(Cl)=C(Cl)Cl)[N+](=O)[O-])N1c1ccc(Cl)cc1` was tested, and the inhibition was 33% (inactive). With `COc1cc2c(-c3ccccc3)c(C)oc2cc1CN1CCN(c2ncccn2)CC1` the inhibition was 62.2% (active). With `Cn1cc(CCN2CCN(C(=O)c3ccc(C(F)(F)F)cc3)CC2)c2cccnc21` the inhibition was 54.6% (active). In the case of `COc1ccc(-c2nnc(N3CCC(C(=O)NC4CCCCC4)CC3)o2)cc1`, the inhibition is reported as 7.1% (inactive). With `COc1ccc([N+](=O)[O-])cc1NC(=O)c1ccc(C)c(Br)c1` the inhibition was 8.5% (inactive). For `Cc1cc(Nc2ccccc2)nc(N)n1`, the inhibition was 0.7% (inactive). In the case of `CC(SCc1ccccc1)C(=O)Nc1ccc(Cl)cc1` (stereo unspecified), the inhibition is reported as -33.9% (inactive). For `O=C(Nc1c2c(nn1-c1ccc(Cl)cc1)CSC2)c1ccc(F)cc1`, the inhibition was 21% (inactive). With `O=C(CSC1=Nc2ccccc2C2=NC(Cc3ccccc3)C(=O)N12)c1ccc(O)c(O)c1` (stereo unspecified) the inhibition was 57% (active). In the case of `CCOC(=O)N1CCN(Cc2nc(-c3ccc(N4CCCCCC4)nc3)no2)CC1`, the inhibition is reported as 78.7% (active). `Cc1cccc(NC(=O)c2cc(F)ccc2F)n1` was tested, and the inhibition was -3% (inactive). `COc1ccc(CC(=O)Nc2ccccc2F)cc1` was tested, and the inhibition was 0.5% (inactive). With `COc1ccc(CN2CCc3nc(Nc4ccccc4)ncc3C2)c(OC)c1OC` the inhibition was 47.4% (inactive). `CCOc1ccc(C2Nc3ccc4ncccc4c3C3=C2C(=O)CC(C)(C)C3)cc1` (stereo unspecified) was tested, and the inhibition was 3% (inactive). `CCC(=O)NCc1csc(C2CCCN(C(=O)C(C)(C)C)C2)n1` (stereo unspecified) was tested, and the inhibition was 1.52% (inactive). In the case of `CC(C)NC(=O)N1CCc2[nH]cnc2C1c1ccccn1` (stereo unspecified), the inhibition is reported as 83.5% (active). With `COc1ccc(C2C(=C(O)c3ccc(C)cc3)C(=O)C(=O)N2c2ccccn2)cc1` (stereo unspecified) the inhibition was 2.6% (inactive). With `COc1ccc(C2=NC3(CCN(CC(=O)NCc4ccc(C)cc4)CC3)NC2=O)cc1` the inhibition was 18.4% (inactive). With `O=C(NCCN1CCOCC1)Nc1ccccc1F` the inhibition was -6.5% (inactive). `CC(C)Oc1ccccc1OCCNCc1ccco1` was tested, and the inhibition was -1.4% (inactive). In the case of `Cc1nc(NC(=O)c2ccoc2C)sc1C`, the inhibition is reported as 10% (inactive).
